For assay [1], the target named is T1, Ephrin type-A receptor 3 (Homo sapiens) (UniProt P29320).
T1 sequence (whole entry): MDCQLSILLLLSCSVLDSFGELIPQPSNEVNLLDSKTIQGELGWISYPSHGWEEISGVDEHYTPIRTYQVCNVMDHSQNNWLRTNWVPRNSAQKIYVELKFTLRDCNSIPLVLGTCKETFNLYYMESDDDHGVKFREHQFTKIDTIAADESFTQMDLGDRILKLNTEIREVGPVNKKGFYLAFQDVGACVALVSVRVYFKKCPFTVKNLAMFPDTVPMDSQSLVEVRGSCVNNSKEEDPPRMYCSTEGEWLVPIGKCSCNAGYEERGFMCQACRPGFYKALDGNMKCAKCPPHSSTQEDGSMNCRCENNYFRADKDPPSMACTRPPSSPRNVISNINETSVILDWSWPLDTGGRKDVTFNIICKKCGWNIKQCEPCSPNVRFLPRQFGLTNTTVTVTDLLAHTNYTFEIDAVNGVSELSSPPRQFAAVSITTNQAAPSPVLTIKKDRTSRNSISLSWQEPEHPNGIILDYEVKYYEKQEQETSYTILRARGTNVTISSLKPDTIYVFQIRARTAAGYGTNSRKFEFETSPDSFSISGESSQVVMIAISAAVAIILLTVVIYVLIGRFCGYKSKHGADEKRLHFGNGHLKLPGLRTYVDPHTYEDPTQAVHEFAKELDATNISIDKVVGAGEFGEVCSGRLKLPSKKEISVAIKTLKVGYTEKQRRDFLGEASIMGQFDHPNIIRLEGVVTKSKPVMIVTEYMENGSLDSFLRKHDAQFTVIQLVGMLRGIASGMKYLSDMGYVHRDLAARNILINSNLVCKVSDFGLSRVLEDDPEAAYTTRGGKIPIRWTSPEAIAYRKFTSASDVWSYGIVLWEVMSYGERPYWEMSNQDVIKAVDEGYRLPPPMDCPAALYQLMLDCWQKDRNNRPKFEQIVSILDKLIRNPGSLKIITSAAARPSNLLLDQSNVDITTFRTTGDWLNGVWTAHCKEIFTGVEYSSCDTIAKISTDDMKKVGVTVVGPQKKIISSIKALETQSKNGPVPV
Particulars: at 10 µM.

In assay [2] the target is Ephrin type-A receptor 4 (Homo sapiens) (UniProt P54764). Particulars: at 1 µM.
Assay [3] has the same target. Particulars: at 10 µM.
Assay [4] deals with Ephrin type-A receptor 5 (Homo sapiens) (UniProt P54756). Particulars: at 1 µM.
Assay [5] shares this target. Particulars: at 10 µM.
Assay [6] has as its target Ephrin type-A receptor 7 (Homo sapiens) (UniProt Q15375). Particulars: at 1 µM.
For assay [7] the target is unchanged. Particulars: at 10 µM.
The target in assay [8] is T2, Ephrin type-A receptor 8 (Homo sapiens) (UniProt P29322).
T2 sequence (whole entry): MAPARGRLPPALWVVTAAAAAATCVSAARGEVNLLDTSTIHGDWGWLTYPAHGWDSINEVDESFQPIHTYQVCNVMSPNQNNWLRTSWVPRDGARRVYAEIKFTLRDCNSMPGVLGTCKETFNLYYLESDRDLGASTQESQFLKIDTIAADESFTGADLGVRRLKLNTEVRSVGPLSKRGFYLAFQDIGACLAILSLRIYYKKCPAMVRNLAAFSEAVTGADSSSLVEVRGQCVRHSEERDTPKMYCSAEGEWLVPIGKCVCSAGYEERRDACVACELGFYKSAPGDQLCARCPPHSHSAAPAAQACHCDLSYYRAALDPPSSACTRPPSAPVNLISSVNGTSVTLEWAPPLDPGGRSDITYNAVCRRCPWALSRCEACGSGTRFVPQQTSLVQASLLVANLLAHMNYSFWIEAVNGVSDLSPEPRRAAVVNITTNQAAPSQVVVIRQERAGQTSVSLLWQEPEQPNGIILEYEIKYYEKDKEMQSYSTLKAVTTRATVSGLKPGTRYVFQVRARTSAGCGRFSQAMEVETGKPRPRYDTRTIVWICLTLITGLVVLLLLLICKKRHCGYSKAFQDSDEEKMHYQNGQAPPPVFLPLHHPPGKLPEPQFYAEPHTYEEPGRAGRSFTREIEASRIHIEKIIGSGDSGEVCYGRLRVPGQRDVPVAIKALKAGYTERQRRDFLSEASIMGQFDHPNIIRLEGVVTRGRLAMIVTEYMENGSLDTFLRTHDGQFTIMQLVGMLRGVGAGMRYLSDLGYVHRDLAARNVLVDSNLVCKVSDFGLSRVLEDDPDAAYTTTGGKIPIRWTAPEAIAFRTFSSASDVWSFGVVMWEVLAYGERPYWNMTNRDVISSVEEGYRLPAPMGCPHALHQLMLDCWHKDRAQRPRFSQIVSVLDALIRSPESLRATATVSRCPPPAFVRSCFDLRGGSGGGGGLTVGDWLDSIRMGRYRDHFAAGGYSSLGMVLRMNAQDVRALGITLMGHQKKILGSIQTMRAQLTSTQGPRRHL
Particulars: at 1 µM.

The target of assay [9] is T2, Ephrin type-A receptor 8 (Homo sapiens). Particulars: at 10 µM.
In assay [10] the target is T3, Ephrin type-B receptor 1 (Homo sapiens) (UniProt P54762).
T3 sequence (whole entry): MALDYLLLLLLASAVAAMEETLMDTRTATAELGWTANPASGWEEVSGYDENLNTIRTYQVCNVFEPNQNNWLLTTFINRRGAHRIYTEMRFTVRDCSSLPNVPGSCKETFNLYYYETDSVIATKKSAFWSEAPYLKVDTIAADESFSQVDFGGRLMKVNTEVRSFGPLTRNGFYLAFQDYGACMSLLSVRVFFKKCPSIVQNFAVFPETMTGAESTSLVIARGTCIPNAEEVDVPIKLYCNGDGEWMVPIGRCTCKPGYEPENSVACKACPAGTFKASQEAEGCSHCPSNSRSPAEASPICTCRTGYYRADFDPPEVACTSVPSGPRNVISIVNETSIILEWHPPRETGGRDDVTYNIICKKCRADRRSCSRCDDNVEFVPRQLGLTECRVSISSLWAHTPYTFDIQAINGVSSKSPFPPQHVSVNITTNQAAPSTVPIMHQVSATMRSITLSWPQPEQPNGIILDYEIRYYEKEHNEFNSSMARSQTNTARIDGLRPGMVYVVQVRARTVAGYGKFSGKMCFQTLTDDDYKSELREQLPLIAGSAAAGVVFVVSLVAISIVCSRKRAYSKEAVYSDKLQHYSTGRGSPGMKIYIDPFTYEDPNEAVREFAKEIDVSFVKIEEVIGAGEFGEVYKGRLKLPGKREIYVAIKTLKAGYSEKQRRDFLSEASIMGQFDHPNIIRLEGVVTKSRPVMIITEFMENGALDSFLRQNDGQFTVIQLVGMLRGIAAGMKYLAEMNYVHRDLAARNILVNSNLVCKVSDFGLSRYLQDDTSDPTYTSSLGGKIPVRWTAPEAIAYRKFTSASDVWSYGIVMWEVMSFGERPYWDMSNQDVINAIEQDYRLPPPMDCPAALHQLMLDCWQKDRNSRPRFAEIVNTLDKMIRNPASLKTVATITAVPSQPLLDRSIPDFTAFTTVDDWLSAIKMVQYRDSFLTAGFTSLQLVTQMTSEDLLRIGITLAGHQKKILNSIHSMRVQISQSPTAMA
Particulars: at 1 µM.

Molecules are shown by their SMILES.

Ephrin type-A receptor 5 (Homo sapiens), sequence (P54756 whole entry): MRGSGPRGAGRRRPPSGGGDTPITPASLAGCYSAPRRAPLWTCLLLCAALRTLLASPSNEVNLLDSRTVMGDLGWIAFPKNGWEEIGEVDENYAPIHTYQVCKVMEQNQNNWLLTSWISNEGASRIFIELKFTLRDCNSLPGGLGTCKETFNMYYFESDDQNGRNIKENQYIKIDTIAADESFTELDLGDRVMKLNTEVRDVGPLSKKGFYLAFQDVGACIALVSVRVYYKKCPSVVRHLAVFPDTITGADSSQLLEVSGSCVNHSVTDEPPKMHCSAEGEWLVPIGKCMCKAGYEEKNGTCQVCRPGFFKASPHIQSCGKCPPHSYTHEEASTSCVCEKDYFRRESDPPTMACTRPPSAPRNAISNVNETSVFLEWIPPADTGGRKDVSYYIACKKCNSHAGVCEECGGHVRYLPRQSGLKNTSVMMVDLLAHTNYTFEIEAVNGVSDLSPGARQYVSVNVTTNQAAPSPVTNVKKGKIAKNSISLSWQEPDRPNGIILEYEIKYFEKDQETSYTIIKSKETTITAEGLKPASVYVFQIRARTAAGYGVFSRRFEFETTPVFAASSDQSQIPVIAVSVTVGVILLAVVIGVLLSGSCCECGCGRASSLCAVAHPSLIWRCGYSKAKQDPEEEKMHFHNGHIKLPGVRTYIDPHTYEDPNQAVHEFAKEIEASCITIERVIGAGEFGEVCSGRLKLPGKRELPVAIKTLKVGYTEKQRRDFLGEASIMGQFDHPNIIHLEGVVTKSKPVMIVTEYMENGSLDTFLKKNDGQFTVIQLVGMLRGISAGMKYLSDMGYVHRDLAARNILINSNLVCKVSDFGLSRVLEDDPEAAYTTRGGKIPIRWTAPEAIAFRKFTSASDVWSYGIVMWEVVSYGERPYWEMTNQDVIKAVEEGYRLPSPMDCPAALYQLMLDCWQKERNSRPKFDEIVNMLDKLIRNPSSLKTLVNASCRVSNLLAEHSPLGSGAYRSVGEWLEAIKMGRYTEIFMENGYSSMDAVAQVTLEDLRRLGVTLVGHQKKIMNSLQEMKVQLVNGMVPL
Ephrin type-A receptor 7 (Homo sapiens), sequence (Q15375 28-998 limits assumed): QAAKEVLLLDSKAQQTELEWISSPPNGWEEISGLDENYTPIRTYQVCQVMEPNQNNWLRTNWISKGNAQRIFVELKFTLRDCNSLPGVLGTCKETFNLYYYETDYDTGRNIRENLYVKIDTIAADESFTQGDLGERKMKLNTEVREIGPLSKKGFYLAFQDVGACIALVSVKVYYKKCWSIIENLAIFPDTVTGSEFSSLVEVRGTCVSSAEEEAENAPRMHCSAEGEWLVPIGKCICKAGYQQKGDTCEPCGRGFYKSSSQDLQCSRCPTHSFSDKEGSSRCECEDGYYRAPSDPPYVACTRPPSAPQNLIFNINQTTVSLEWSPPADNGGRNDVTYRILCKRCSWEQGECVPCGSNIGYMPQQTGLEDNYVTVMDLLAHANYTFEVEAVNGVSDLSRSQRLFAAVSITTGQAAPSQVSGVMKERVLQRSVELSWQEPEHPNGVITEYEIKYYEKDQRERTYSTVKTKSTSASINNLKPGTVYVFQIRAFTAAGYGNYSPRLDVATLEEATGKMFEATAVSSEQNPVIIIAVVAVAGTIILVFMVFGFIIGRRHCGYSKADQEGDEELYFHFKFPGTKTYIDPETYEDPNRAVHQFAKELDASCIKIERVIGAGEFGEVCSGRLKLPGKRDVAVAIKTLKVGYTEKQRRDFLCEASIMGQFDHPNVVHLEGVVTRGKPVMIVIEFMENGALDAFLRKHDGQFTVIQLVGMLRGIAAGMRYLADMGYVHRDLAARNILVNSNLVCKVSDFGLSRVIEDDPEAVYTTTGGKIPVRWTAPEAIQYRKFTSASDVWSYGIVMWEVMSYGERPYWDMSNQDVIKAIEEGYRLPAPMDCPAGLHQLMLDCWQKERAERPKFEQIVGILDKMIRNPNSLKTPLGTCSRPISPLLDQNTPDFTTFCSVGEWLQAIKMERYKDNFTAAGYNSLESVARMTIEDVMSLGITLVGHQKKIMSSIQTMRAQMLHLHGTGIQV
Ephrin type-A receptor 4 (Homo sapiens), sequence (P54764 whole entry): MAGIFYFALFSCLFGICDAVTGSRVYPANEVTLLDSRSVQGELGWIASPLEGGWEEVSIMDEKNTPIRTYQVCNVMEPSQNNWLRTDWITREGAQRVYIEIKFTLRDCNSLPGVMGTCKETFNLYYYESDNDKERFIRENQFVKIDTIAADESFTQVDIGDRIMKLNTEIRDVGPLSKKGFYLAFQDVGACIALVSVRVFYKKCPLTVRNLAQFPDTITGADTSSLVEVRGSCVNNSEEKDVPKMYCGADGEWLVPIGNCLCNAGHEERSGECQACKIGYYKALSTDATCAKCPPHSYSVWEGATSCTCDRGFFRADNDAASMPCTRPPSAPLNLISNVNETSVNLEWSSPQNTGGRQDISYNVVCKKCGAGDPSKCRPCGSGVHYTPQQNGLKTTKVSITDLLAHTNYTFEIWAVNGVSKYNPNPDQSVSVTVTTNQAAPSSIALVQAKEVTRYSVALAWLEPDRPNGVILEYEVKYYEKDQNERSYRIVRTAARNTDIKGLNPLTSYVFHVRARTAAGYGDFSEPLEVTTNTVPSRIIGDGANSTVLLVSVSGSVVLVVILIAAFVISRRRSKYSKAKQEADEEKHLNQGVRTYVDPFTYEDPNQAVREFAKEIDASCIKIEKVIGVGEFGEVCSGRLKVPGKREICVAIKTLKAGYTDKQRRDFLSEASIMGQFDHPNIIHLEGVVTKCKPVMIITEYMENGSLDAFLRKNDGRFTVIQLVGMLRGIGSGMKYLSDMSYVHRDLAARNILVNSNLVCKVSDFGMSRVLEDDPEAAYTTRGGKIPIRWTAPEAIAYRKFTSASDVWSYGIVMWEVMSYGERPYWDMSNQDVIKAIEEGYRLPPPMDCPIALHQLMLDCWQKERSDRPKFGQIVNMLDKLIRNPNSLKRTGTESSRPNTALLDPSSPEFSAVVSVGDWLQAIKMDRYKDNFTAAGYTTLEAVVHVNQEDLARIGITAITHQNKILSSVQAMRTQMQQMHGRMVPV

As to `CO[C@H]1[C@@H](OC)C[C@H](C)[C@@H](OC)C2=CC(=O)C=C(NC(=O)/C(C)=C/C=C/[C@H](OC)[C@@H](OC(N)=O)/C(C)=C/[C@@H]1C)C2=O`, the residual activity in assay [1] is 85%; in assay [2], 110%; in [3], 112%; in [4] it was 107%; in [5], 95%; in assay [6], 95%. Further, the residual activity in assay [7] is 96%; in assay [8] it was 96%; in [9], 105%; in [10], 109%.

These data come from ChEMBL document CHEMBL2218924, “A broad activity screen in support of a chemogenomic map for kinase signalling research and drug discovery” (Biochem J, 2013).
